Source: PubChem (National Center for Advancing Translational Sciences (NCATS))
The list is not random: actives were taken first. Their share in the collection is about 2.8%.
HepG2 tox-1: counter-screen for TGF-b inhibitors: cytotoxicity in HepG2 cells. HepG2 CAGA-GFP viability, ATP luminescence, 18 h. Potency, µM (highest dose often 46.1 µM), without a hit: at the highest dose activity change, negative = cytotoxicity, actives largely listed as cytotoxic. actives 0.76% (n = 410,000). AID 588856
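CellTiter-Glo luminescence gave cytotoxicity after 18 hours at 37 degrees C. The cells were HepG2 CAGA-GFP in 1% FBS DMEM, stimulated with 500 pg/mL TGF-beta after compound addition. %Activity was normalised to no-cell wells (complete cell-killing) and DMSO (no toxicity), and curves were fitted and classified.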
HTT ATP protect: cytoprotection in Huntington HTT-Q103 PC12 cell model | AID 1471 | Potency, µM (doses to about 56.4 µM), for the others: cytoprotection (ATP increase), usual class: activators | actives 0.14% (n = 230,000) | PC12 HTT-Q103 induced, cytoprotection, ATP luminescence, 40 h; further: % of control where 0% means no effect; nearly all actives have a fitted effect of over 45% in size
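Stable PC12 Q103-GFP cells in serum-supplemented, phenol red-free DMEM; induction by tebufenozide at 100 nM final; compound dose series; cell viability quantified luminescently from ATP.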
ATXN viability: cell viability loss in ATXN counter-screen; S2 cells (HEK-293 line with an ATXN2-luciferase reporter) viability, CellTiter-Fluor protease fluorescence, 24 h; Potency, µM (titrated, usually from 56.7 µM), most hits filed as cytotoxic; actives 0.49% (n = 400,000); AID 651635; further: nearly all actives have a fitted effect of over 40% in size
TGFb inhibitor: TGF-b pathway inhibition | HepG2 CAGA-GFP TGF-b/SMAD3 reporter, GFP fluorescence, 18 h; TGF-beta stimulated, 500 pg/mL final | Potency, µM (top dose mostly 46.1 µM), without a hit: top-dose activity, negative = inhibition, most hits filed as inhibitors | actives 1.2% (n = 410,000); further: on the % scale 0 is the no-effect control and ±100 the full control effect; nearly all actives have a fitted effect of over 65% in size
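Inhibition of TGF-beta-driven CAGA-GFP reporter expression in HEPG2 cells is measured by cellular GFP fluorescence after 18 h stimulation with 500 pg/mL recombinant TGF-beta in 1% FBS medium at 37 degrees C.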
ATXN2 expr inh: reduces ATXN2 reporter expression in HEK-293 cells. HEK-293 ATXN2-luciferase reporter, luminescence, 24 h. Potency, µM (highest dose often 57 µM), inactives show at the highest dose activity change, negative = inhibition, most hits filed as inhibitors. actives 0.72% (n = 360,000). AID 1745845; further: on the % scale 0 is the no-effect control and ±100 the full control effect; nearly all actives have a fitted effect of over 55% in size
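ATXN2-luciferase reporter cells (luciferase flanked by upstream and downstream ATXN2 gene portions) were treated 24 h at 37 °C with compounds at up to 57 uM. SteadyGlo luminescence gave expression; GF-AFC fluorescence gave viability.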
HttQ103 aggreg: inhibitors of mutant huntingtin aggregate formation in PC12 cells; actives 1.1% (n = 220,000); Potency, µM (top dose mostly 46.1 µM), for inactives: at the top dose activity change, negative = inhibition, hits mostly inhibitors; PC12 HttQ103-GFP aggregates, Acumen cytometry, 40 h; AID 1688; further: on the % scale 0 is the no-effect control and ±100 the full control effect; nearly all actives have a fitted effect of over 60% in size
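Aggregate formation scored by laser-scanning cytometer (488 excitation, 500–530 emission) in lysed PC12 cells expressing Q103-GFP after 100 nM tebufenozide induction; library tested in dose series, with ATPLite reagent added in the multiplex.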
TGFb confirm: confirmation of TGF-b signaling inhibitors in HepG2 reporter cells | shares compounds with TGFb inhibitor | HepG2 CAGA-GFP TGF-b reporter, GFP fluorescence, 18 h; cells stimulated with TGF-beta, 500 pg/mL | Potency, µM (top dose mostly 46.1 µM), for the others: top-dose activity, negative = inhibition, most hits filed as inhibitors | actives 63% (n = 1,600) | AID 720534; further: on the % scale 0 is the no-effect control and ±100 the full control effect; nearly all actives have a fitted effect of over 65% in size
HepG2 tox-2: HepG2 cytotoxicity, TGF-b inhibitor counterscreen. HepG2 CAGA-GFP viability, ATP luminescence, 18 h; cells stimulated with TGF-beta, 500 pg/mL. AID 720535. shares compounds with TGFb inhibitor. actives 27% (n = 1,600). Potency, µM (highest dose often 46.1 µM), inactives show at the top dose activity, negative = cytotoxicity, usual class: inhibitors; further: on the % scale 0 is the no-effect control and ±100 the full control effect; nearly all actives have a fitted effect of over 70% in size
TGFb CCL64 inh: blocks TGF-b signaling in CCL64 reporter cells; shares compounds with TGFb inhibitor; Potency, µM (doses to about 46.1 µM), inactives show top-dose activity, negative = inhibition, usual class: inhibitors; AID 720536; CCL64 CAGA-GFP reporter, TGF-b stimulated, GFP fluorescence, 18 h; actives 41% (n = 1,600); further: nearly all actives have a fitted effect of over 65% in size
COP TGFb inh: validation of TGF-b inhibitors in HepG2 COP promoter reporter; shares compounds with TGFb inhibitor; HepG2 COP-GFP TGF-b reporter, GFP fluorescence, 18 h; cells stimulated by added recombinant TGF-beta; Potency, µM (top dose mostly 46.1 µM), without a hit: at the highest dose activity, negative = inhibition, most hits filed as inhibitors; actives 3% (n = 1,600); AID 720537; further: nearly all actives have a fitted effect of over 70% in size
Active calls of the source: *; i = inactive; ? = inconclusive; . = no result given; [ ] = dose if it differs, or a comment. The call rests on the fitted dose curve; in most records, active means well fitted curve in the direction sought with a large enough effect; inconclusive means small, poorly fitted or top-dose-only effect, or another doubt; inactive means no such curve, though single readings can be large; an effect the other way counts as inactive or inconclusive. Potency means the concentration at half of the fitted maximal effect.

SMILES	HepG2 tox-1	HTT ATP protect	ATXN viability	TGFb inhibitor	ATXN2 expr inh	HttQ103 aggreg	TGFb confirm	HepG2 tox-2	TGFb CCL64 inh	COP TGFb inh
Cc1ccc(Cl)cc1N1CCN(C(=S)NCc2ccco2)CC1	-19%	-7%	i	16µM*	-20%	12%	16µM*	?	?	38%
CCO[C@@H]1OC(C(=O)NCc2ccccc2)=C[C@H](c2ccc(Br)cc2)[C@H]1CCCO	-3%	3%[10 µM]	?	?	?	16%[9.22 µM]	?	-12%	?	7%
NC(=O)CC(NC(=O)Cc1cccc2ccccc12)c1ccc(N2CCC(Br)CC2)c([N+](=O)[O-])c1 (stereo unspecified)	-28%	11%[10 µM]	?	13µM*	?	1%[9.22 µM]	?	-12%	?	-5%
CCN(CC)CC(=O)Oc1ccc(NC(C)=O)cc1	.	.	i	.	14%	.	.	.	.	.
COc1ccc2[nH]c3c(c2c1)CCN1C(=O)C(CC(=O)NCCC2=CCCCC2)C[C@H](C(=O)N(C(C)C)C(C)C)[C@@]31C (stereo partly specified)	-70%	.	?	10µM*	?	.	?	-20%	?	39%
O=C1C=C[C@@H](O)[C@H]2[C@@H]3C(=O)N(c4cccc(Oc5ccccc5)c4)C(=O)[C@@H]3CC[C@H]12	.	0%[10 µM]	.	.	.	.	.	.	.	.
Cc1ccc(OCC(=O)Nc2cc(-c3nc4ccccc4[nH]3)ccc2C)c(C)c1	-4%	.	i	-5%	-4%	.	.	.	.	.
CC1(C)SC2[C@@H](N=CN3CCCCCC3)C(=O)N2[C@H]1C(=O)O (stereo partly specified)	.	-48%	.	.	.	5%	.	.	.	.
Clc1ccc2c(ccc[n+]2CCC2CCCCC2)c1	-3%	.	.	3%	.	.	.	.	.	.
COc1ccccc1CCNc1ncnc2sc(C(=O)N3CCCC3)c(C)c12	.	.	i	.	.	.	.	.	.	.
CC(C)(C)c1nnc(NC(=O)CCS(=O)(=O)c2ccccc2)s1	6%	.	?	7.1µM*	28%	.	3.7µM*	-10%	?	30%
O=C(CSc1n[nH]c(-c2ccncc2)n1)Nc1ccccn1	0%	16%[0.074 µM]	i	11µM*	-13%	-6%	16µM*	-1%	?	-15%
COc1cccc(CNC(=O)Cn2nc(C)c3c(C)n(-c4ccc(C)cc4)nc3c2=O)c1OC	-2%	.	i	-1%	-6%	.	.	.	.	.
Cc1ccccc1C1(CC(=O)N2CC3CC4CC(C3)CC2C4)CC(=O)N(Cc2cccnc2)C1=O (stereo unspecified)	.	.	i	.	.	.	.	.	.	.
COC(=O)c1c(OCC2CCCN(C)C2)cc(=O)n2c1CCN(Cc1ccc(OC)c(O)c1)CC2 (stereo unspecified)	.	.	i	.	.	.	.	.	.	.
NC(=O)c1ncn([C@@H]2O[C@@H](CO)[C@@H](O)[C@H]2O)n1	.	-12%[1.9 µM]	.	.	.	.	.	.	.	.
O=C1C(NS(=O)(=O)c2cccs2)=C(N2CCN(Cc3ccccc3)CC2)C(=O)c2ccccc21	10µM*	-7%[10 µM]	i	8.9µM*	.	-18%[9.22 µM]	?	-24%	-10%	16%
O=C(NC1CCCCC1)C(c1cccnc1)N(C(=O)CCl)c1cccc(Cl)c1 (stereo unspecified)	22µM*	-11%[10 µM]	11µM*	10µM*	20µM*	-32%	5.8µM*	9.2µM*	4.6µM*	?
Cc1cscc1-c1ccc(C(=O)Nc2c(C)cccc2C)o1	-25%	.	?	14µM*	-28%	.	12µM*	-13%	-29%	17%
CC(C)(C)c1ccc(Cn2cnc(-c3ccc([N+](=O)[O-])cc3)c2)cc1	-21%	9%[1.9 µM]	i	8.9µM*	13%	?	21µM*	?	?	51%
COc1ccccc1-c1c(C)nn2c(N3CCOCC3)cc(C)nc12	1%	.	i	8%	-8%	.	.	.	.	.
COc1cc2ccccc2cc1C(=O)Nc1ccc(C)cc1	-61%	.	i	?	.	.	.	.	.	.
COC(=O)[C@@]1(Cc2ccc(OC)cc2)[C@H]2c3cc(C(=O)N4CCCC4)n(Cc4c(CO)[nH]cc(C)c4=O)c3C[C@H]2CN1C(=O)c1ccccc1	-1%	-32%	i	?	0%	.	-14%	-1%	0%	-3%
CC(C)C[C@H]1CNC(=S)N1CC1CCCN1C[C@H](CC(C)C)N1C[C@H](Cc2ccc(O)cc2)N(CC2CCCCC2)C1=S (stereo partly specified)	11µM*	.	?	10µM*	?	.	?	?	?	?
N=c1n(CCN2CCCCC2)c2ccccc2n1CC(=O)c1cccs1	-50%	-4%[10 µM]	i	?	?	-2%[9.22 µM]	41%	?	23µM*	50%
O=C(NCCc1c[nH]c2ccccc12)OCCCCOC(=O)NCCc1c[nH]c2ccccc12	-42%	.	18µM*	10µM*	?	.	?	16µM*	18µM*	41%
